Our source for the growth values is PubChem BioAssay (NCI).

About 83,000 compounds went through this panel and 20% of them were active in at least one assay; those are over-represented in the sample as a whole.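 Plates (96-well) were seeded with cells, treated with compound at one concentration, and incubated for 48 hours before percent growth was determined.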 Values without a mark were called inactive. Activity calls are given as the source filed them. Rule for the calls: active = growth percent below 10; inactive = the rest.

This assay relates to HL-60(TB) leukemia. Description: NCI-60 one-dose screen, 48 h (100 = growth as untreated, 0 = no growth, -100 = all killed). The following applies: 10 µM unless noted.
Regarding `Nc1nonc1-n1nncc1-c1cccnc1`, the growth was 134%. For `O=C(Nc1ccc(-n2cc(-c3ccncc3)c(-c3ccc(O)c(Cl)c3)n2)cc1)Nc1cc(C(F)(F)F)cc(C(F)(F)F)c1` the value was 43.6%. `NC(=O)c1cccc([C@@H]2O[C@H](CO)[C@@H](O)[C@H]2O)c1`: the growth is 39.5%.

`N#C/C(=C\c1ccc(-c2cccc(C(F)(F)F)c2)o1)c1nc(-c2ccco2)cs1`: the growth was 101%. As for `COc1cc2ncnc(Nc3ccc(Oc4ccnc(C)c4)c(C)c3)c2cc1NC(=O)CC1CCSS1` (stereo not given), the figure is -45.8% (active); as for `COc1ccc(-c2cc(-c3ccc(OC)cc3)c3sc(=O)[nH]c3n2)cc1`, 84.7%. For `COC(=O)[C@@H]1[C@H](O)[C@H](C)[C@H](O)[C@@](C)(O)/C=C\C=C(C)C(=O)Nc2c(C)c(OC(C)=O)c3c(c2O)C(=O)C(C)=C2OCOC(=C23)C(C)=C[C@@](C)(O)[C@H](O)[C@@H](C)[C@H]1OC(C)=O`, the growth was 71.2%.

With `C/C(=N\NC(=S)N1CC2CCC(CC2)C1)c1ccccn1`, the growth is -22.4% (active). On to `FC(F)(F)C1=NNC(c2ccc3ccccc3c2)=NN1`, for which the growth is 101%. For the compound `CN(C)c1ccc(N=Cc2ccc(N3CCOCC3)cc2)cc1`, the growth is 16.6%. For `COc1ccc(/C=C2\SC(=O)N(Cc3cc(=O)oc4ccc(OC)cc34)C2=O)cc1` the value was 90.9%; for `Cc1cccc2cc(/C=C/C(=O)/C=C/c3ccc(Cl)cc3)c(=O)[nH]c12`, 44.2%; for `CN(C)CCNC(=O)c1ccc(-c2nc3ccc4[nH]ncc4c3c3c2C2CCC3C2)cc1` (stereo not given), -20.6% (active). As for `COc1ccc(/C(=C\c2cc(OC)c(OC)c(OC)c2)C(=O)N2CCNCC2)cc1`, the figure is 98%; as for `COc1cnc2c(c1)C(=O)c1c-2n(CCCN2CCOCC2)c(=O)c2cc(F)ccc12`, -10.2% (active). For `CC1(C)N=C(N)N=C(N)N1c1cccc(Br)c1` the value was 33.9%; for `CN(C)CCN(C)CC(C)(C)C(=O)/C=C/c1ccc(Cl)cc1`, 0.343% (active); for `C=C(C)[C@@H]1CC[C@]2(C(=O)n3ccnc3)CC[C@]3(C)[C@H](CC[C@@H]4[C@@]5(C)CCCNC(C)(C)[C@@H]5CC[C@]43C)[C@@H]12`, -56.2% (active). `CCNC(=O)Oc1ccc(/C(=C(\C)c2ccccc2)c2ccc(OCCN3CCCCC3)cc2)cc1`: the growth was 45.5%.

As for `O=C(Cn1nnc2ccccc21)N/N=C/c1ccccc1F`, the growth was 107%. As for `O=C1NCC(=O)N(Cc2ccco2)[C@H]1Cc1ccccc1`, the growth was 102%. As for `C1C[S+]2CC[S+]1CC2`, the figure is 111%; as for `COc1ccc(OC)c(/C=C/c2nc(=S)n(-c3ccc(Cl)cc3)[nH]2)c1`, 4.33% (active). Turning to `Cc1cc(Nc2nc(SCc3ccc(C(=O)Nc4ccc(F)cc4N)cc3)nn3cccc23)n[nH]1`, the growth is -26.4% (active). Take `O=C(NC(=S)Nc1ccccn1)c1ccccc1`: the growth was 95.8%. As for `CC(CCc1ccccc1)NC(=O)c1n[nH]c(=O)c2ccccc12` (stereo not given), the figure is 88.3%. Consider `Cn1c(=O)c2[nH]c(C(O)C(O)C(O)C(O)CO)nc2n(C)c1=O` (stereo not given), for which the growth is 100%.

With `COc1ccc(Cl)cc1NC(=O)C(Br)C(Br)C(=O)O` (stereo not given), the growth was 1.26% (active). `O=C(CN1C(=O)S/C(=C\c2ccccc2)C1=O)Nc1ncc(Cc2ccccc2Cl)s1`: the growth was 95.1%. As to `N=C(N)c1ccc(-c2ccc(-c3ccc(Cl)cc3)o2)o1`, the growth was -53.5% (active).

For `Cc1cc(C)c(-c2c(O)c(Br)c(-c3c(C)cc(C)c(Br)c3C)c(O)c2Br)c(C)c1Br`, the growth is 27.3%.

With `O=C1c2ccccc2C(=O)c2c1ccc(C(Br)Br)c2[N+](=O)[O-]`, the growth is -37.9% (active). For `COC(=O)c1c(C)nc(C)c2c1C(=O)C(Br)=C(NCc1ccccc1)C2=O` the value was -30.9% (active); for `CN(C)c1ccc(/C=N/N=C(\C#N)[S][Sn]([Cl])([c]2ccccc2)[c]2ccccc2)cc1`, 0.861% (active); for `O=C1OCC2=C1C(c1ccccc1)c1cc3c(cc1N2CCO)OCCO3` (stereo not given), -14.1% (active). In the case of `CCCCCc1nc2c(c3c1CCCC3)CCCC2`, the growth was -15.2% (active). As for `Oc1c(CN2CCCC2)cc(COCc2ccc(Br)cc2)c2cccnc12`, the figure is -9.34% (active). With `O=C(Nc1cccc(-n2cc(-c3ccncc3)c(-c3ccc(O)c(Cl)c3)n2)c1)c1ccc(N2CCOCC2)c(C(F)(F)F)c1`, the growth is -10.6% (active). Consider `CCc1nc2cc(/C=C/C(=O)NO)ccc2c(=O)n1CCc1ccc(OC)cc1`, for which the growth was 0.921% (active). Take `COc1ccc(-c2c(C#N)cnc(N)c2-c2nc3cc(C)c(C)cc3[nH]2)cc1`: the growth was 89.4%.
